# According to PubChem BioAssay AID1159580 (chemical genetic matrix, 2015):
# Values joined by “and” are separate entries in the source; they are usually repeats but may differ in a detail not shown here. Equal values may be shown once. Screen size: about 5,500 compounds; about 2,000 (36%) were called active. Not shown: some 18% with an inconclusive outcome. The list shows a part of the results. A number with no mark means an inactive call. Rule as the data show it: active = normalized growth mostly below about 0.91 (no sharp cut-off); inconclusive = no clear call, values can overlap the other calls; inactive = mostly above about 0.92.
# Assay: chemical genetic growth profiling, strain panel (AID 1159580);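 also: tested at 20 µM; growth read once vehicle control cultures reached saturation at 30 °C; 1 = growth at the plate median or of vehicle wells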
# Conditions: S. cerevisiae deletion strains, growth OD
structure (smiles),measurement,setting,value
CC(NCCc1ccc(O)cc1)C(O)c1ccc(O)cc1 (centres undefined),normalized growth,"locus YAL021C, strain ccr4, stronger effect = lower value",0.997
same,normalized growth,"locus YAL026C, strain drs2, stronger effect = lower value",0.504 (active)
same,normalized growth,"locus YAL030W, strain snc1, stronger effect = lower value",1.01
same,normalized growth,"locus YBL061C, strain skt5, stronger effect = lower value",0.991
same,normalized growth,"locus YBR009C, strain hhf1, stronger effect = lower value",1.04
same,normalized growth,"locus YBR021W, strain FUR4, stronger effect = lower value",0.962
same,normalized growth,"locus YBR023C, strain chs3, stronger effect = lower value",0.989
same,normalized growth,"locus YBR171W, strain sec66, stronger effect = lower value",0.994
same,normalized growth,"locus YBR229C, strain ROT2, stronger effect = lower value",0.988
same,normalized growth,"locus YBR231C, strain swc5, stronger effect = lower value",1.01
same,normalized growth,"locus YBR279W, strain paf1, stronger effect = lower value",0.978
same,normalized growth,"locus YCL011C, strain gbp2, stronger effect = lower value",0.991
same,normalized growth,"locus YCL016C, strain dcc1, stronger effect = lower value",0.968
same,normalized growth,"locus YCL029C, strain bik1, stronger effect = lower value",0.977
same,normalized growth,"locus YCL061C, strain MRC1, stronger effect = lower value",0.999
same,normalized growth,"locus YCL069W, strain vba3, stronger effect = lower value",0.973
same,normalized growth,"locus YCR088W, strain abp1, stronger effect = lower value",0.997
same,normalized growth,"locus YDL005C, strain med2, stronger effect = lower value",0.983
same,normalized growth,"locus YDL035C, strain GPR1, stronger effect = lower value",0.982
same,normalized growth,"locus YDL040C, strain nat1, stronger effect = lower value",0.99
same,normalized growth,"locus YDL074C, strain BRE1, stronger effect = lower value",0.999
same,normalized growth,"locus YDL101C, strain DUN1, stronger effect = lower value",0.985
same,normalized growth,"locus YDL134C, strain PPH21, stronger effect = lower value",0.977
same,normalized growth,"locus YDL185W, strain tfp1, stronger effect = lower value",0.979
same,normalized growth,"locus YDL192W, strain arf1, stronger effect = lower value",0.982
same,normalized growth,"locus YDR001C, strain nth1, stronger effect = lower value",0.998
same,normalized growth,"locus YDR069C, strain doa4, stronger effect = lower value",1.01
same,normalized growth,"locus YDR101C, strain arx1, stronger effect = lower value",0.997
same,normalized growth,"locus YDR137W, strain rgp1, stronger effect = lower value",0.982
same,normalized growth,"locus YDR150W, strain NUM1, stronger effect = lower value",0.994
same,normalized growth,"locus YDR159W, strain sac3, stronger effect = lower value",1
same,normalized growth,"locus YDR162C, strain NBP2, stronger effect = lower value",0.984
same,normalized growth,"locus YDR195W, strain ref2",0.99
same,normalized growth,"locus YDR297W, strain sur2, stronger effect = lower value",1.01
same,normalized growth,"locus YDR318W, strain mcm21, stronger effect = lower value",0.986
same,normalized growth,"locus YDR334W, strain swr1, stronger effect = lower value",0.984
same,normalized growth,"locus YDR335W, strain msn5, stronger effect = lower value",0.952
same,normalized growth,"locus YDR388W, stronger effect = lower value",0.981
same,normalized growth,"locus YDR392W, strain spt3, stronger effect = lower value",0.189 (active)
same,normalized growth,"locus YDR502C, strain sam2, stronger effect = lower value",0.983
same,normalized growth,"locus YEL003W, strain gim4, stronger effect = lower value",0.999
same,normalized growth,"locus YEL037C, strain rad23, stronger effect = lower value",0.954
same,normalized growth,"locus YEL061C, strain CIN8 (second series), stronger effect = lower value",0.989
same,normalized growth,"locus YEL061C, strain CIN8, stronger effect = lower value",0.993
same,normalized growth,"locus YER015W, strain faa2, stronger effect = lower value",0.995
same,normalized growth,"locus YER016W, strain bim1, stronger effect = lower value",0.984
same,normalized growth,"locus YER110C, stronger effect = lower value",0.977
same,normalized growth,"locus YER111C, strain swi4, stronger effect = lower value",0.979
same,normalized growth,"locus YER155C, strain BEM2 (second series), stronger effect = lower value",0.948
same,normalized growth,"locus YER155C, strain BEM2, stronger effect = lower value",0.983
same,normalized growth,"locus YER167W, strain BCK2, stronger effect = lower value",0.983
same,normalized growth,"locus YFR010W, strain ubp6, stronger effect = lower value",0.922
same,normalized growth,"locus YGL078C, strain dbp3, stronger effect = lower value",0.984
same,normalized growth,"locus YGL086W, strain mad1, stronger effect = lower value",0.987
same,normalized growth,"locus YGL167C, strain pmr1, stronger effect = lower value",0.997
same,normalized growth,"locus YGL173C, strain kem1, stronger effect = lower value",1.02
same,normalized growth,"locus YGL227W, strain vid30, stronger effect = lower value",0.993
same,normalized growth,"locus YGL240W, strain doc1, stronger effect = lower value",1.02
same,normalized growth,"locus YGL248W, strain PDE1, stronger effect = lower value",0.996
same,normalized growth,"locus YGL253W, strain hxk2, stronger effect = lower value",0.766 (active)
same,normalized growth,"locus YGR078C, strain PAC10, stronger effect = lower value",1
same,normalized growth,"locus YGR135W, strain pre9, stronger effect = lower value",0.972
same,normalized growth,"locus YGR229C, strain SMI1, stronger effect = lower value",0.989
same,normalized growth,"locus YGR252W, strain gcn5, stronger effect = lower value",0.946
same,normalized growth,"locus YHR013C, strain ard1, stronger effect = lower value",0.953
same,normalized growth,"locus YHR027C, strain rpn1, stronger effect = lower value",1.01
same,normalized growth,"locus YHR030C, strain SLT2, stronger effect = lower value",0.986 and 1
same,normalized growth,"locus YHR079C, strain IRE1 (second series), stronger effect = lower value",0.979
same,normalized growth,"locus YHR079C, strain IRE1, stronger effect = lower value",1.01
same,normalized growth,"locus YHR094C, strain hxt1, stronger effect = lower value",0.978
same,normalized growth,"locus YHR129C, strain ARP1, stronger effect = lower value",0.986
same,normalized growth,"locus YHR142W, strain chs7, stronger effect = lower value",0.812 (active)
same,normalized growth,"locus YHR200W, strain rpn10, stronger effect = lower value",0.985
same,normalized growth,"locus YIL066C, strain RNR3, stronger effect = lower value",0.99
same,normalized growth,"locus YIL073C, strain SPO22, stronger effect = lower value",0.946
same,normalized growth,"locus YIL125W, strain kgd1, stronger effect = lower value",0.99
same,normalized growth,"locus YIR030C, strain dcg1, stronger effect = lower value",0.983
same,normalized growth,"locus YJL092W, strain hpr5, stronger effect = lower value",0.973
same,normalized growth,"locus YJL095W, strain BCK1 (second series), stronger effect = lower value",0.998
same,normalized growth,"locus YJL095W, strain BCK1, stronger effect = lower value",1.03 and 1.02
same,normalized growth,"locus YJL115W, strain asf1, stronger effect = lower value",0.975
same,normalized growth,"locus YJL129C, strain trk1, stronger effect = lower value",0.973
same,normalized growth,"locus YJL134W, strain LCB3, stronger effect = lower value",0.99
same,normalized growth,"locus YJL154C, strain vps35, stronger effect = lower value",0.983
same,normalized growth,"locus YJL164C, strain tpk1, stronger effect = lower value",0.987
same,normalized growth,"locus YJL166W, strain qcr8, stronger effect = lower value",1.03
same,normalized growth,"locus YJL168C, strain set2, stronger effect = lower value",0.983
same,normalized growth,"locus YJL187C, strain SWE1 (second series), stronger effect = lower value",1
same,normalized growth,"locus YJL187C, strain SWE1, stronger effect = lower value",0.998
